We go through ten compounds from PubChem BioAssay (Tox21).

Assay [1] deals with Bile acid receptor (Homo sapiens) (UniProt Q96RI1). In words: qHTS assay to identify small molecule antagonists of the farnesoid-X-receptor (FXR) signaling pathway (AID 743217; active = well fitted inhibition curve with a large enough effect in the signal ratio in the repeat runs, not every such curve was filed as active; the % refers to the signal ratio). The method in brief:
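Test compounds are pin-transferred onto FXR-bla HEK 293T cells, then chenodeoxycholic acid is added at 50 uM final. After 16 h at 37 °C, LiveBLAzer B/G substrate is applied for 2 h at room temperature and fluorescence read.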
A general note: In qHTS, concentration-response curves come from the screen itself.

Assay [2] has the same target. Briefly: qHTS assay to identify small molecule agonists of the farnesoid-X-receptor (FXR) signaling pathway (AID 743220; active = well fitted activation curve with a large enough effect in the signal ratio in the repeat runs, not every such curve was filed as active; the % refers to the signal ratio). In outline:
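FXR-UAS-bla HEK 293T cells carrying a UAS-driven beta-lactamase reporter were plated for 5 h at 37C/5% CO2, then exposed to DMSO-dissolved Tox21 10K compounds for 16 h at 37C. A LiveBLAzer B/G FRET substrate was loaded for 2 h at room temperature before fluorescence reading.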

Assay [3] can be described thus: qHTS assay to identify small molecule antagonists of the farnesoid-X-receptor (FXR) signaling pathway - cell viability counter screen (AID 743221; active = well fitted cell-killing curve with a large enough effect in the repeat runs, not every such curve was filed as active; also: nearly all actives have a fitted effect of over 50% in size; also: potency is read from the fitted curve at half-maximal effect). The method in brief: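 After a 5 h settling period, FXR-bla HEK 293T cells receive compound and chenodeoxycholic acid (50 uM final) and incubate 16 h at 37 C; CellTiter-Glo luminescence, read after 30 min at room temperature, reports cell viability.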

The target in assay [4] is Vitamin D3 receptor (Homo sapiens) (UniProt P11473). Briefly: qHTS assay to identify small molecule agonists of the vitamin D receptor (VDR) signaling pathway (AID 743222). The method in brief: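 Tox21 cell reporter format: VDR-bla line, 16 h compound exposure in 5% CO2 at 37C, then fluorescence intensity after 2 h with LiveBLAzer B/G FRET substrate.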
The nature of assay [5]: qHTS assay to identify small molecule agonists of the vitamin D receptor (VDR) signaling pathway - cell viability counter screen (AID 743224; active = well fitted curve in the direction sought with a large enough effect in the repeat runs; an effect the other way counts as inactive or inconclusive; also: potency is read from the fitted curve at half-maximal effect; nearly all actives have a fitted effect of over 50% in size). In outline:
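CellTiter-Glo viability readout on VDR-bla cells, measured after 16 h of compound treatment at 37C in the same wells.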

A short description of assay [6]: qHTS assay to identify small molecule agonists of the NFkB signaling pathway - cell viability counter screen (AID 1159515). Also: nearly all actives have a fitted effect of over 55% in size. Also: potency is read from the fitted curve at half-maximal effect. In outline: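 Tox21 library compounds were tested for cytotoxicity against NFkB-bla ME-180 cells during a 5 hr exposure at 37 C. CellTiter-Glo luminescence served as the viability read-out.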
Assay [7] can be described thus: qHTS assay to identify small molecule agonists of the endoplasmic reticulum stress response signaling pathway - cell viability counter screen (AID 1159517). Also: nearly all actives have a fitted effect of over 50% in size. Also: potency is read from the fitted curve at half-maximal effect. The method in brief: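 In parallel with the ESRE reporter read, cytotoxicity was scored by CellTiter-Glo luminescence (30 min, room temperature) on HeLa ESRE-bla cells dosed for 5 hr.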
A short description of assay [8]: qHTS assay to identify small molecule agonists of the AP-1 signaling pathway - cell viability counter screen (AID 1159525). Also: nearly all actives have a fitted effect of over 55% in size. Also: potency is read from the fitted curve at half-maximal effect. In outline: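 Same-well cytotoxicity counter screen of the Tox21 10K library in ME-180 cells. The readout is ATP-dependent luminescence after 5 h compound treatment. Data are normalised to DMSO and tetra n-octyl ammonium bromide controls.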

Assay [9] can be described thus: qHTS assay to identify small molecule antagonists of the peroxisome proliferator-activated receptor delta (PPARd) signaling pathway - cell viability counter screen (AID 743213; active = well fitted curve in the direction sought with a large enough effect in the repeat runs; an effect the other way counts as inactive or inconclusive; also: nearly all actives have a fitted effect of over 50% in size; also: potency is read from the fitted curve at half-maximal effect). The method in brief:
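CellTiter-Glo was added to PPARd-bla HEK293H wells following 17 h compound treatment in the presence of 300 nM L165041. Luminescence was recorded after 30 min at room temperature.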

A short description of assay [10]: qHTS assay to identify small molecule antagonists of the vitamin D receptor (VDR) signaling pathway - cell viability counter screen (AID 743225; active = well fitted curve in the direction sought with a large enough effect in the repeat runs; an effect the other way counts as inactive or inconclusive; also: nearly all actives have a fitted effect of over 50% in size; also: potency is read from the fitted curve at half-maximal effect). In outline:
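Parallel cytotoxicity test: VDR-UAS-bla HEK 293T, 3 nM (final) 1-alpha,25-dihydroxyvitamin D3 with test compound, 16 h, 37C. Endpoint is CellTiter-Glo luminescence in the same wells.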

Assay [11] concerns the target Nuclear receptor ROR-gamma (Homo sapiens) (UniProt P51449). In words: qHTS assay to identify small molecule antagonists of the retinoid-related orphan receptor gamma (ROR-gamma) signaling pathway (AID 1159521; active = well fitted curve in the direction sought with a large enough effect in the repeat runs; an effect the other way counts as inactive or inconclusive; also: nearly all actives have a fitted effect of over 50% in size; also: potency is read from the fitted curve at half-maximal effect). The method in brief:
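Decreased RORE-driven luciferase luminescence indicates antagonism. Tet-on RORγ CHO cells received compound, then 1 uM final doxycycline 2 h later; signal read after 16 h incubation.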

Assay [12] can be described thus: qHTS assay to identify small molecule agonists of the RXR signaling pathway - cell viability counter screen (AID 1159529; active = well fitted curve in the direction sought with a large enough effect in the repeat runs; an effect the other way counts as inactive or inconclusive; also: nearly all actives have a fitted effect of over 50% in size; also: potency is read from the fitted curve at half-maximal effect). In outline: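 In this parallel viability measure, GeneBLAzer RXR-alpha HEK 293T cells (2% charcoal-stripped FBS) were given a 5 hr preincubation, treated with compounds 16 hr at 37 C, and read by CellTiter-Glo luminescence.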
For assay [13], the target named is Peroxisome proliferator-activated receptor delta (Homo sapiens) (UniProt Q03181). Briefly: qHTS assay to identify small molecule antagonists of the peroxisome proliferator-activated receptor delta (PPARd) signaling pathway (AID 743215; active = well fitted inhibition curve with a large enough effect in the signal ratio in the repeat runs, not every such curve was filed as active; the % refers to the signal ratio;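 also: cells stimulated with agonist L165041 at 300 nM final during compound exposure; potency is read from the fitted curve at half-maximal effect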). The method in brief:
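Here, a reporter line (HEK293H, beta-lactamase under a UAS) measures PPARd signaling. Compounds are tested against agonist L165041 at 300 nM final concentration over 17 h at 37 C, with fluorescence read after substrate.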

Assay [14] is described as follows: qHTS assay to identify small molecule agonists of the farnesoid-X-receptor (FXR) signaling pathway - cell viability counter screen (AID 743218; active = well fitted curve in the direction sought with a large enough effect in the repeat runs; an effect the other way counts as inactive or inconclusive; also: potency is read from the fitted curve at half-maximal effect; nearly all actives have a fitted effect of over 45% in size). The method in brief: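 Quantitative HTS counter screen measuring ATP-based viability via CellTiter-Glo luminescence in HEK 293T cells carrying a UAS-driven beta-lactamase reporter, after 16 h compound exposure at 37 C.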

Assay [15] has as its target Vitamin D3 receptor (Homo sapiens) (UniProt P11473). In words: qHTS assay to identify small molecule antagonists of the vitamin D receptor (VDR) signaling pathway (AID 743223; active = well fitted inhibition curve with a large enough effect in the signal ratio in the repeat runs, not every such curve was filed as active; the % refers to the signal ratio; also: potency is read from the fitted curve at half-maximal effect). The method in brief:
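Reporter line VDR-bla; stimulus 1alpha,25-(OH)2 vitamin D3, 3 nM final; compound co-addition, 16 h 37C/5% CO2; LiveBLAzer B/G substrate 2 h RT; fluorescence intensity.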

For assay [16], the target named is Peroxisome proliferator-activated receptor delta (Homo sapiens) (UniProt Q03181). In words: qHTS assay to identify small molecule agonists of the peroxisome proliferator-activated receptor delta (PPARd) signaling pathway (AID 743212). The method in brief: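 Tox21 library screened in GeneBLAzer PPARd UAS-bla HEK293H cells. After compound treatment at 37 C, a FRET-based beta-lactamase substrate was applied for 2 h and fluorescence recorded.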

A short description of assay [17]: qHTS assay to identify small molecule agonists of the AP-1 signaling pathway (AID 1159526).

Inconclusive results are not listed. The source made the active and inactive calls. Unless noted, calls follow the shape of the full dose curve.

Sequence of Bile acid receptor (Homo sapiens) (Q96RI1 whole entry, looked up): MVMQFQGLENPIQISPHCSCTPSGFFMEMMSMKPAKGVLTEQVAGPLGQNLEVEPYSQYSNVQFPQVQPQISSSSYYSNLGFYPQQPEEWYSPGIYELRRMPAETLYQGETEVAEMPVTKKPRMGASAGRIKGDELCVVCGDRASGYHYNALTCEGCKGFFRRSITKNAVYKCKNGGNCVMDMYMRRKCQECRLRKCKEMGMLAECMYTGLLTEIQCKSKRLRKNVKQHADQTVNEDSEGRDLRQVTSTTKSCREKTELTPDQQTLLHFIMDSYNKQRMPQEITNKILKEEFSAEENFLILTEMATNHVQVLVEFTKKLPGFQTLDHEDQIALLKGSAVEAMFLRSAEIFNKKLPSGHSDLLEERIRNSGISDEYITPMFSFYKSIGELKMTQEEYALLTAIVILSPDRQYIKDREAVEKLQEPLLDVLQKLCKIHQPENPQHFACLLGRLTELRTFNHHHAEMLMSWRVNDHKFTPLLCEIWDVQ
Sequence of Vitamin D3 receptor (Homo sapiens) (P11473 whole entry, looked up): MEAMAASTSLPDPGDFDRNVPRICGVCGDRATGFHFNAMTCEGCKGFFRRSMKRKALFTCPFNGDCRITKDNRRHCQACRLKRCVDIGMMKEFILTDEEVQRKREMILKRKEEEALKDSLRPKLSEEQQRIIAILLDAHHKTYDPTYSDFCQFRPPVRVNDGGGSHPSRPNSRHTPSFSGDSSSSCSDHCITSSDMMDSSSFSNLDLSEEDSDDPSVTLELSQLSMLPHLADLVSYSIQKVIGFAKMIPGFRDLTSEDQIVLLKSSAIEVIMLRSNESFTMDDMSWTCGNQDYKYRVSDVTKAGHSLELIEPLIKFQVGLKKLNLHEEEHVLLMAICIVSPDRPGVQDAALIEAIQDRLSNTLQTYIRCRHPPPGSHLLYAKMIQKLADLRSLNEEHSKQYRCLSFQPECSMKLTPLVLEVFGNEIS
Sequence of Peroxisome proliferator-activated receptor delta (Homo sapiens) (Q03181 whole entry, looked up): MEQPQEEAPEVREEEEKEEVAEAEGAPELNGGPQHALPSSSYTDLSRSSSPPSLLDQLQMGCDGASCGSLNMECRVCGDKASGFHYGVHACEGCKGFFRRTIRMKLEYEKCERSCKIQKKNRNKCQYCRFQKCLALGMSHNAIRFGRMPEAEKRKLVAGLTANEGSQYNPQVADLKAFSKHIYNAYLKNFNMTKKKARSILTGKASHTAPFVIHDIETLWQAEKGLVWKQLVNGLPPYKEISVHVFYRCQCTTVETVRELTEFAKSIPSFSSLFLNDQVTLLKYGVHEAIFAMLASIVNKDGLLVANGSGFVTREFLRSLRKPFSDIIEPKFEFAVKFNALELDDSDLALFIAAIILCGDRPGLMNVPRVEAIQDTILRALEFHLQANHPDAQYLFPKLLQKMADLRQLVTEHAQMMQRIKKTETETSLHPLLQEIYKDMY

For `N/C(=N\N=C\c1ccc(Cl)cc1)N/N=C/c1ccc(Cl)cc1`, the Potency result in [1], in assay [2], in assay [3] and in [4] was “inactive” each time. The Potency in assay [5] was 26.6 µM (active); in assay [6], 13.4 µM (active); in [7], 23.9 µM (active); in assay [8], 13.4 µM (active).
Turning to `CCCCCCCCCCCC(=O)NCCCN(C)C`, the Potency is 38.9 µM (active) in assay [9]; 49 µM (active) in [3]; 21.9 µM (active) in assay [5]; 38.9 µM (active) in [10]; 54.9 µM (active) in [6]; 49 µM (active) in assay [7]. The Potency in assay [11] was 30.6 µM (active); in assay [12] it was 15.5 µM (active).
For `C=CC(=O)OCC(CO)(COCC(COC(=O)C=C)(COC(=O)C=C)COC(=O)C=C)COC(=O)C=C`, the Potency in [9] is 5.43 µM (active); in assay [13], 4.31 µM (active); in assay [14] it was 4.31 µM (active); in assay [3], 9.65 µM (active); in assay [15] it was 2.72 µM (active); in assay [5], 3.84 µM (active). In addition, the Potency in assay [10] was 5.43 µM (active); in assay [6] it was 48.4 µM (active); in [7], 3.42 µM (active); in [11], 2.7 µM (active); in assay [8], 24.2 µM (active). Besides, in [4], the Potency result is “inactive”.
As to `Oc1cccc(-c2c3nc(c(-c4cccc(O)c4)c4ccc([nH]4)c(-c4cccc(O)c4)c4nc(c(-c5cccc(O)c5)c5ccc2[nH]5)CC4)C=C3)c1`, the values for the Potency in [14], in assay [5] and in [12] were 21.1 µM (active), 26.6 µM (active) and 23.9 µM (active), respectively. The Potency entry in assay [6] and in assay [7] was “inactive” each time.
Take `O=C1CCCCCN1SSN1CCCCCC1=O`: the Potency result in [16], in assay [9], in assay [1], in assay [2], in assay [3] and in assay [6] was “inactive” in each case. Besides, the Potency result in [7] and in [12] was “inactive” each time. In addition, the Potency in assay [11] was 24.3 µM (active).
As to `CCN(CC)CCNC(=O)c1c(C)[nH]c(/C=C2\C(=O)Nc3ccc(F)cc32)c1C`, the Potency in assay [9] is 4.73 µM (active); in [14] it was 13.3 µM (active); in [3], 21.1 µM (active); in assay [5], 29.8 µM (active); in assay [7], 7.56 µM (active); in [12] it was 7.56 µM (active). Further, the Potency result in [6], in assay [8] and in assay [17] was “inactive” throughout.
`Oc1c(Cl)cc(Cl)c2cccnc12`: the Potency result in assay [3] and in [7] was “inactive” in each case. Besides, the figures for the Potency in [6] and in assay [11] were 0.477 µM (active) and 11.9 µM (active), respectively.
As for `CN(C/C=C/C#CC(C)(C)C)Cc1cccc2ccccc12`, the Potency result in assay [9], in [2], in assay [4], in assay [15], in assay [10] and in [7] was “inactive” in each case. Moreover, the Potency entry in assay [11] and in assay [8] was “inactive” throughout. Moreover, the Potency in assay [6] was 21.3 µM (active).
For the compound `O=c1c(-c2ccccc2)c1-c1ccccc1`, the Potency in assay [14] was 9.44 µM (active); in [3], 13.3 µM (active); in assay [11], 18.8 µM (active). Moreover, the Potency result in [2], in [6] and in [7] was “inactive” in each case.
In the case of `CN1CCN(CCC(=O)N2c3ccccc3Sc3ccc(C(F)(F)F)cc32)CC1`, the Potency result in assay [16], in assay [2], in assay [4], in assay [6], in assay [7] and in [8] was “inactive” in each case. In addition, the Potency was 16.8 µM (active) in [9]; 29.8 µM (active) in assay [13]; 21.1 µM (active) in assay [14]; 33.5 µM (active) in assay [3]; 21.1 µM (active) in assay [5]; 12 µM (active) in assay [10]. In [12], the Potency was 23.9 µM (active).
